# Data: PubChem BioAssay AID1159580 (chemical genetic matrix, 2015)
# The whole screen tested about 5,500 compounds, of which about 2,000 (36%) were called active. About 18% were inconclusive and are not listed. The list shows a part of the results. A number with no mark means an inactive call. No stated cut-off is given here; in the data, active means normalized growth mostly below about 0.91 (no sharp cut-off); inconclusive means no clear call, values can overlap the other calls; inactive means mostly above about 0.92.
# Experiment: chemical genetic growth profiling, strain panel (AID 1159580);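 further: tested at 20 µM; growth read once vehicle control cultures reached saturation at 30 °C; 1 = growth at the plate median or of vehicle wells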
# Conditions: growth OD
structure (smiles),measurement,setting,value
CN[C@@H]1C(O)[C@@H](O[C@@H]2[C@@H](O)[C@H](O[C@H]3OC(CN)=CC[C@H]3N)[C@@H](N)C[C@H]2N)OC[C@]1(C)O (some centres undefined),normalized growth,"S. cerevisiae deletion strains, locus YJR075W, strain HOC1, stronger effect = lower value",1.02
same,normalized growth,"S. cerevisiae deletion strains, locus YKL009W, strain mrt4, stronger effect = lower value",1.01
same,normalized growth,"S. cerevisiae deletion strains, locus YKL068W, stronger effect = lower value",0.996
same,normalized growth,"S. cerevisiae deletion strains, locus YKL085W, strain MDH1 (second series), stronger effect = lower value",1
same,normalized growth,"S. cerevisiae deletion strains, locus YKL085W, strain MDH1, stronger effect = lower value",1
same,normalized growth,"S. cerevisiae deletion strains, locus YKL160W, strain elf1, stronger effect = lower value",1.02
same,normalized growth,"S. cerevisiae deletion strains, locus YKL190W, strain CNB1, stronger effect = lower value",1.02
same,normalized growth,"S. cerevisiae deletion strains, locus YKR001C, strain vps1, stronger effect = lower value",0.993
same,normalized growth,"S. cerevisiae deletion strains, locus YKR026C, strain gcn3, stronger effect = lower value",1
same,normalized growth,"S. cerevisiae deletion strains, locus YKR091W, strain srl3, stronger effect = lower value",1.01
same,normalized growth,"S. cerevisiae deletion strains, locus YLL001W, strain dnm1, stronger effect = lower value",1.03
same,normalized growth,"S. cerevisiae deletion strains, locus YLL026W, stronger effect = lower value",1.02
same,normalized growth,"S. cerevisiae deletion strains, locus YLL041C, strain sdh2, stronger effect = lower value",1.02
same,normalized growth,"S. cerevisiae deletion strains, locus YLR027C, strain aat2, stronger effect = lower value",1.02
same,normalized growth,"S. cerevisiae deletion strains, locus YLR039C, strain RIC1, stronger effect = lower value",1.13
same,normalized growth,"S. cerevisiae deletion strains, locus YLR058C, strain SHM2, stronger effect = lower value",1.02
same,normalized growth,"S. cerevisiae deletion strains, locus YLR102C, strain apc9, stronger effect = lower value",0.993
same,normalized growth,"S. cerevisiae deletion strains, locus YLR113W, strain HOG1, stronger effect = lower value",0.949
same,normalized growth,"S. cerevisiae deletion strains, locus YLR221C, strain rsa3, stronger effect = lower value",0.984
same,normalized growth,"S. cerevisiae deletion strains, locus YLR258W, strain gsy2, stronger effect = lower value",1.01
same,normalized growth,"S. cerevisiae deletion strains, locus YLR262C, strain YPT6 (second series), stronger effect = lower value",1.03
same,normalized growth,"S. cerevisiae deletion strains, locus YLR262C, strain YPT6, stronger effect = lower value",1.09
same,normalized growth,"S. cerevisiae deletion strains, locus YLR268W, strain sec22, stronger effect = lower value",1.01
same,normalized growth,"S. cerevisiae deletion strains, locus YLR320W, strain mms22, stronger effect = lower value",0.988
same,normalized growth,"S. cerevisiae deletion strains, locus YLR330W, strain CHS5, stronger effect = lower value",1.01
same,normalized growth,"S. cerevisiae deletion strains, locus YLR342W, strain FKS1 (second series), stronger effect = lower value",1.05
same,normalized growth,"S. cerevisiae deletion strains, locus YLR342W, strain FKS1, stronger effect = lower value",1.02
same,normalized growth,"S. cerevisiae deletion strains, locus YLR357W, strain rsc2, stronger effect = lower value",1.03
same,normalized growth,"S. cerevisiae deletion strains, locus YLR370C, strain arc18, stronger effect = lower value",1.02
same,normalized growth,"S. cerevisiae deletion strains, locus YLR371W, strain rom2, stronger effect = lower value",0.995
same,normalized growth,"S. cerevisiae deletion strains, locus YLR384C, strain iki3, stronger effect = lower value",1.01
same,normalized growth,"S. cerevisiae deletion strains, locus YLR418C, strain cdc73, stronger effect = lower value",1.02
same,normalized growth,"S. cerevisiae deletion strains, locus YML016C, strain PPZ1, stronger effect = lower value",1.02
same,normalized growth,"S. cerevisiae deletion strains, locus YML120C, strain ndi1, stronger effect = lower value",1.02
same,normalized growth,"S. cerevisiae deletion strains, locus YML124C, strain tub3, stronger effect = lower value",0.991
same,normalized growth,"S. cerevisiae deletion strains, locus YMR058W, strain fet3, stronger effect = lower value",1.03
same,normalized growth,"S. cerevisiae deletion strains, locus YMR078C, strain ctf18, stronger effect = lower value",0.996
same,normalized growth,"S. cerevisiae deletion strains, locus YMR125W, strain sto1, stronger effect = lower value",1
same,normalized growth,"S. cerevisiae deletion strains, locus YMR129W, stronger effect = lower value",1.01
same,normalized growth,"S. cerevisiae deletion strains, locus YMR205C, strain PFK2, stronger effect = lower value",1.02
same,normalized growth,"S. cerevisiae deletion strains, locus YMR223W, strain ubp8, stronger effect = lower value",1
same,normalized growth,"S. cerevisiae deletion strains, locus YMR231W, strain pep5, stronger effect = lower value",1
same,normalized growth,"S. cerevisiae deletion strains, locus YMR263W, strain SAP30, stronger effect = lower value",1.05
same,normalized growth,"S. cerevisiae deletion strains, locus YMR307W, strain GAS1, stronger effect = lower value",1.01
same,normalized growth,"S. cerevisiae deletion strains, locus YNL067W, strain RPL9B, stronger effect = lower value",1.04
same,normalized growth,"S. cerevisiae deletion strains, locus YNL071W, strain lat1, stronger effect = lower value",1.02
same,normalized growth,"S. cerevisiae deletion strains, locus YNL128W, strain TEP1, stronger effect = lower value",1.04
same,normalized growth,"S. cerevisiae deletion strains, locus YNL153C, strain GIM3, stronger effect = lower value",1.03
same,normalized growth,"S. cerevisiae deletion strains, locus YNL183C, strain NPR1, stronger effect = lower value",0.93
same,normalized growth,"S. cerevisiae deletion strains, locus YNL209W, strain ssb2, stronger effect = lower value",1.01
same,normalized growth,"S. cerevisiae deletion strains, locus YNL233W, strain BNI4, stronger effect = lower value",1.02
same,normalized growth,"S. cerevisiae deletion strains, locus YNL248C, strain rpa49, stronger effect = lower value",0.992
same,normalized growth,"S. cerevisiae deletion strains, locus YNL250W, strain rad50, stronger effect = lower value",1
same,normalized growth,"S. cerevisiae deletion strains, locus YNL271C, strain bni1, stronger effect = lower value",1
same,normalized growth,"S. cerevisiae deletion strains, locus YNL298W, strain CLA4, stronger effect = lower value",1
same,normalized growth,"S. cerevisiae deletion strains, locus YNL307C, strain MCK1, stronger effect = lower value",0.999
same,normalized growth,"S. cerevisiae deletion strains, locus YNL322C, strain KRE1 (second series), stronger effect = lower value",0.996
same,normalized growth,"S. cerevisiae deletion strains, locus YNL322C, strain KRE1, stronger effect = lower value",1.02
same,normalized growth,"S. cerevisiae deletion strains, locus YNR049C, strain mso1, stronger effect = lower value",1.04
same,normalized growth,"S. cerevisiae deletion strains, locus YNR052C, strain pop2, stronger effect = lower value",0.987
same,normalized growth,"S. cerevisiae deletion strains, locus YOL006C, strain TOP1, stronger effect = lower value",1.19
same,normalized growth,"S. cerevisiae deletion strains, locus YOL012C, strain htz1",2.02
same,normalized growth,"S. cerevisiae deletion strains, locus YOL147C, strain pex11, stronger effect = lower value",0.986
same,normalized growth,"S. cerevisiae deletion strains, locus YOR001W, strain rrp6, stronger effect = lower value",1.03
same,normalized growth,"S. cerevisiae deletion strains, locus YOR061W, strain CKA2, stronger effect = lower value",1.02
same,normalized growth,"S. cerevisiae deletion strains, locus YOR069W, strain VPS5, stronger effect = lower value",1.11 [resistant] (active)
same,normalized growth,"S. cerevisiae deletion strains, locus YOR070C, strain gyp1, stronger effect = lower value",1
same,normalized growth,"S. cerevisiae deletion strains, locus YOR080W, strain dia2, stronger effect = lower value",1
same,normalized growth,"S. cerevisiae deletion strains, locus YOR083W, strain WHI5, stronger effect = lower value",0.992
same,normalized growth,"S. cerevisiae deletion strains, locus YOR106W, strain vam3, stronger effect = lower value",1.03
same,normalized growth,"S. cerevisiae deletion strains, locus YOR136W, strain idh2, stronger effect = lower value",0.991
same,normalized growth,"S. cerevisiae deletion strains, locus YOR144C, strain elg1, stronger effect = lower value",0.991
same,normalized growth,"S. cerevisiae deletion strains, locus YOR184W, strain ser1, stronger effect = lower value",1.01
same,normalized growth,"S. cerevisiae deletion strains, locus YOR231W, strain MKK1, stronger effect = lower value",0.952
same,normalized growth,"S. cerevisiae deletion strains, locus YOR265W, strain rbl2, stronger effect = lower value",1
same,normalized growth,"S. cerevisiae deletion strains, locus YOR270C, strain vph1, stronger effect = lower value",1.05
same,normalized growth,"S. cerevisiae deletion strains, locus YOR290C, strain snf2, stronger effect = lower value",0.979
same,normalized growth,"S. cerevisiae deletion strains, locus YPL051W, strain arl3, stronger effect = lower value",1.01
same,normalized growth,"S. cerevisiae deletion strains, locus YPL055C, strain LGE1, stronger effect = lower value",1.09
same,normalized growth,"S. cerevisiae deletion strains, locus YPL078C, strain atp4, stronger effect = lower value",1.03
same,normalized growth,"S. cerevisiae deletion strains, locus YPL106C, strain sse1, stronger effect = lower value",1.02
same,normalized growth,"S. cerevisiae deletion strains, locus YPL240C, strain hsp82, stronger effect = lower value",1.01
same,normalized growth,"S. cerevisiae deletion strains, locus YPL256C, strain CLN2, stronger effect = lower value",0.96
same,normalized growth,"S. cerevisiae deletion strains, locus YPR119W, strain clb2, stronger effect = lower value",0.984
same,normalized growth,"S. cerevisiae deletion strains, locus YPR141C, strain kar3, stronger effect = lower value",1
same,normalized growth,"S. cerevisiae deletion strains, locus YPR163C, strain tif3, stronger effect = lower value",0.966
same,normalized growth,"S. cerevisiae deletion strains, locus YPR167C, strain met16, stronger effect = lower value",0.999
same,normalized growth,"S. cerevisiae deletion strains, strain wtn01, stronger effect = lower value",1.01
same,normalized growth,"S. cerevisiae strains, strain wild type, stronger effect = lower value",1.01
